Results published in PubChem BioAssay (NCI).
Compounds without any hit were thinned out: in the full panel of roughly 83,000, 20% have a hit.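 96-well plates, one dose, 48 hours. Percent growth reported; active if below 10.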 Values without a mark were called inactive. Calls of active or inactive are those of the source.

Tests used:
Assay in all cases: NCI-60 one-dose screen, 48 h (100 = growth as untreated, 0 = no growth, -100 = all killed)
Conditions in all cases: 10 µM
NCI-H23 lung = tested on: NCI-H23 lung
NCI-H226 lung = tested on: NCI-H226 lung
NCI-H322M lung = tested on: NCI-H322M lung
HOP-62 NSCLC = tested on: HOP-62 NSCLC
NCI-H460 lung = tested on: NCI-H460 lung
HOP-92 NSCLC = tested on: HOP-92 NSCLC
NCI-H522 lung = tested on: NCI-H522 lung
A549/ATCC NSCLC = tested on: A549/ATCC NSCLC
786-0 renal = tested on: 786-0 renal
COLO 205 colon = tested on: COLO 205 colon
DU-145 prostate = tested on: DU-145 prostate
K-562 leukemia = tested on: K-562 leukemia
MALME-3M melanoma = tested on: MALME-3M melanoma
MDA-MB-231 breast = tested on: MDA-MB-231 breast
RXF 393 renal = tested on: RXF 393 renal
SF-268 CNS = tested on: SF-268 CNS
SF-295 CNS = tested on: SF-295 CNS
SF-539 CNS = tested on: SF-539 CNS
UACC-257 melanoma = tested on: UACC-257 melanoma
M14 melanoma = tested on: M14 melanoma

Compound	growth (NCI-H23 lung)	growth (NCI-H226 lung)	growth (NCI-H322M lung)	growth (HOP-62 NSCLC)	growth (NCI-H460 lung)	growth (HOP-92 NSCLC)	growth (NCI-H522 lung)	growth (A549/ATCC NSCLC)	growth (786-0 renal)	growth (COLO 205 colon)	growth (DU-145 prostate)	growth (K-562 leukemia)	growth (MALME-3M melanoma)	growth (MDA-MB-231 breast)	growth (RXF 393 renal)	growth (SF-268 CNS)	growth (SF-295 CNS)	growth (SF-539 CNS)	growth (UACC-257 melanoma)	growth (M14 melanoma)
Cc1cc(Cl)ccc1Nc1nc(C(F)(F)F)ccc1C(=O)N/N=C/c1ccccc1Cl	16.9%	-12.4% (active)	9.54% (active)	-6.31% (active)	5.74% (active)	-1.9% (active)	-2.69% (active)	13.5%	-40.1% (active)	4.36% (active)	36.4%	56.3%	30%	-15.5% (active)	24.1%	31.1%	8.72% (active)	6.63% (active)	6.87% (active)	9.99% (active)
CC(C)OCc1cc(CN2CCN(c3cccc(Cl)c3)CC2)c(O)c2ncccc12	-44.8% (active)	1.5% (active)	-10.6% (active)	-0.196% (active)	0.361% (active)	-35.2% (active)	-26.2% (active)	-5.68% (active)	0.332% (active)	-43.1% (active)	11.8%	3.38% (active)	-40.6% (active)	-41.9% (active)	-14.9% (active)	5.89% (active)	-71.8% (active)	-6.98% (active)	-36.7% (active)	-17% (active)
COc1cc(-c2cc(-c3ccc(C)cc3)nc3nc(N)[nH]c(=O)c23)ccc1Oc1ccnc2cc(Cl)ccc12	107%	73.3%	80.6%	98.4%	96%	70.4%	92.5%	78.7%	98.1%	107%	87.7%	74.4%	104%	66.6%	77.8%	77.4%	101%	103%	90.1%	101%
Nc1ncncc1-c1ccc(F)cc1	108%	108%	108%	105%	110%	95.9%	119%	106%	104%	114%	115%	109%	112%	127%	109%	112%	100%	95.6%	118%	107%
O=C(Nc1ccc(CN2CCOCC2)cc1)c1ccc(-c2cc(Cl)ccc2Cl)o1	82.7%	72.5%	51.4%	71.4%	5.58% (active)	19.2%	66.7%	57.3%	63%	-82.1% (active)	75.4%	-23.7% (active)	-53.4% (active)	9.54% (active)	38.4%	57.8%	57.6%	88.3%	49.4%	-44.2% (active)
N#Cc1c(-c2ccccc2)nc(SCC(=O)N2CCOCC2)[nH]c1=O	104%	98%	98.1%	83.7%	105%	88.9%	83.6%	101%	100%	105%	112%	89.8%	92.4%	114%	117%	104%	97.1%	97.1%	97%	100%
Cc1ccc(-n2nnc3c(sc4ccccc43)c2=O)cc1	70.3%	46.9%	38.8%	31.6%	18.3%	6.27% (active)	58.6%	35.3%	24.4%	44%	33.7%	80.3%	68.1%	40.9%	59.9%	39.8%	27.3%	57.2%	83%	83.1%
FC(F)(F)c1ccc(-c2cnc(Cl)nc2NC2CCCCCC2)cc1	25.8%	42.1%	71.1%	33.4%	25.8%	-28.4% (active)	-6.08% (active)	17.4%	40.1%	22%	59.7%	11.9%	-42.8% (active)	47.4%	31.3%	39.4%	-45.6% (active)	75.1%	-10.3% (active)	21.8%
